Assay [1] in a line: NCI Yeast Anticancer Drug Screen. Data for the rad50 strain (AID 155).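 Note: 0% = growth of vehicle-only cultures of the same strain.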 The following applies: S. cerevisiae rad50 strain growth inhibition; at 50.0 µM; hits give high values. The gist of the method:
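Readout: growth inhibition relative to vehicle-treated cultures. Compound exposure was carried out in a genetically defined yeast strain deficient in DNA damage repair.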

Assay [2] is described as follows: NCI Yeast Anticancer Drug Screen. Data for the mec2-1 strain (AID 157). The settings on record: S. cerevisiae mec2-1 strain, at 50.0 µM, hits give high values. The gist of the method:
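Each compound was tested on mec2-1 yeast, a strain altered in DNA damage repair or cell cycle control. Growth inhibition is reported relative to vehicle.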

Assay [3] can be described thus: NCI Yeast Anticancer Drug Screen. Data for the sgs1 mgt1 strain (AID 161).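 Note: 0% = growth of cultures given vehicle only.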 The following applies: S. cerevisiae sgs1 mgt1 strain, at 50.0 µM, hits give high values. Summed up:
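Mutant yeast exposed to compound; growth scored against vehicle-only wells.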

The nature of assay [4]: NCI Yeast Anticancer Drug Screen. Data for the cln2 rad14 strain (AID 165).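 Note: 0% = growth equal to vehicle treated cultures.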 The following applies: S. cerevisiae cln2 rad14 strain, at 50.0 µM, hits give high values. Summed up:
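Test compounds were added to cln2 rad14 yeast cultures; inhibition of growth was then determined by comparison with vehicle treatment.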

Assay [5] can be described thus: NCI Yeast Anticancer Drug Screen. Data for the bub3 strain (AID 167). The settings on record: S. cerevisiae bub3 mutant strain, at 50.0 µM, hits give high values. The gist of the method: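 Readout: yeast growth inhibition, expressed relative to vehicle-only wells. The test organism is a mutant strain from a panel with lesions in DNA repair or checkpoint genes.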
The nature of assay [6]: NCI Yeast Anticancer Drug Screen. Data for the mlh1 rad18 strain (AID 175). The following applies: S. cerevisiae mlh1 rad18 strain growth inhibition; at 50.0 µM; hits give high values. Summed up: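 Inhibition values reflect reduced growth of mutant yeast versus vehicle-treated controls following compound exposure; the mutations affect DNA damage repair.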

About 79,000 compounds went through this panel and 15% of them were active in at least one assay; those are over-represented in the sample as a whole. A number with no mark means an inactive call. Activity calls are given as the source filed them. Cut-off read from the data, not from the text of the source: active = growth inhibition above about 70%; inactive = the rest.

Consider `C#CC(CCC)NCCCC` (stereo not given), for which the growth inhibition in assay [1] was 16.2%; in assay [2], -8.95%; in assay [3] it was -8.8%; in assay [4], 3.05%; in assay [5], -4.9%; in assay [6] it was -1.95%.

As to `Cn1nc(C(=O)NN)c(=O)[nH]c1=O`, the growth inhibition in assay [1] was 10.9%; in assay [2] it was -6.75%; in assay [3], 0.8%; in assay [4] it was -20.6%; in assay [5] it was 6.6%; in assay [6], 16.9%.

Consider `CS(=O)(=O)c1nc(Cl)c2[nH]c(Cl)nc2n1`, for which the growth inhibition is 16.9% in assay [1]; -19.5% in assay [2]; 5.35% in assay [3]; -11.3% in assay [4]; 12.2% in assay [5]; 22% in assay [6].

For `N#CC(c1ccccc1)N(CCc1ccccc1)C(=O)c1ccc(C(=O)N(CCc2ccccc2)C(C#N)c2ccccc2)cc1` (stereo not given), the growth inhibition was 15.2% in assay [1]; 26.9% in assay [2]; 7.8% in assay [3]; 13.8% in assay [4]; 6.6% in assay [5]; -11.3% in assay [6].

On to `CCOc1ccc(-n2c(C)c(COC(=O)NC)c(COC(=O)NC)c2C)cc1`, for which the growth inhibition in assay [1] is 16.1%; in assay [2] it was -5.9%; in assay [3] it was 68.9%; in assay [4], 3.8%; in assay [5], 67.2%; in assay [6], 92.5% (active).

For `Clc1cccc(CC(Br)Br)c1`, the growth inhibition in assay [1] was 14.8%; in assay [2], 4.45%; in assay [3] it was 6.75%; in assay [4] it was 23%; in assay [5] it was -4.65%; in assay [6] it was 14.5%.

For `O=C(Nc1ccccc1C(=O)N/N=C/c1cccc(O)c1)c1ccccc1`, the growth inhibition in assay [1] is 9.5%; in assay [2] it was 24.8%; in assay [3], 12.9%; in assay [4] it was -20%; in assay [5], 34.5%; in assay [6], 4.55%.

Regarding `CC(=O)OCCc1ccccc1C#N`, the growth inhibition in assay [1] is 7.35%; in assay [2], 9.05%; in assay [3] it was 9.3%; in assay [4], -11.1%; in assay [5] it was -4.25%; in assay [6], 11.9%.

As for `NC(C(=O)O)c1ccccc1C(=O)O` (stereo not given), the growth inhibition in assay [1] is -21.4%; in assay [2], -19.9%; in assay [3] it was -13.4%; in assay [4], 0.8%; in assay [5] it was -7.8%; in assay [6], -21.9%.

As to `CCOC(=O)C(C)c1nc2ccc(C(F)(F)F)cc2[nH]c1=O` (stereo not given), the growth inhibition in assay [1] was 2.15%; in assay [2], 16.7%; in assay [3], 40.4%; in assay [4], 14.2%; in assay [5], 43.4%; in assay [6], 39.5%.

As to `NC(=O)[C@@H]1CCCN1C(=O)c1cccnc1`, the growth inhibition in assay [1] is -14.9%; in assay [2], -18.2%; in assay [3], -12.9%; in assay [4], -14.7%; in assay [5], 4.75%; in assay [6], -13%.

As for `Cc1cc(=O)c2cc3ccc4cccc5ccc(c2[nH]1)c3c45`, the growth inhibition is -12.6% in assay [1]; -8.35% in assay [2]; -10.1% in assay [3]; -24.3% in assay [4]; -6.85% in assay [5]; -5.85% in assay [6].

Take `OC(CCCCCCCCC(O)CN1CCCCC1)CN1CCCCC1` (stereo not given): the growth inhibition in assay [1] is 3.3%; in assay [2], 25.6%; in assay [3] it was 5.45%; in assay [4], 11%; in assay [5], 20.6%; in assay [6], 15.1%.

As for `CCOC(=O)N1CCN(c2c(N)nc(C)[nH]c2=O)CC1`, the growth inhibition was -49.6% in assay [1]; -20.9% in assay [2]; -55.3% in assay [3]; -14.8% in assay [4]; 19.1% in assay [5]; -58.5% in assay [6].

For the compound `O=C(NCc1ccccc1)NCN1CCOCC1`, the growth inhibition is 20.7% in assay [1]; -0.85% in assay [2]; 5.15% in assay [3]; 0.45% in assay [4]; 5.65% in assay [5]; -11.3% in assay [6].

Regarding `CCOC(=O)c1ccc(N=C2C(=S)N(c3ccc(C(=O)OCC)cc3)C(=N)N2/N=C/c2ccccc2)cc1`, the growth inhibition in assay [1] was 19.4%; in assay [2], 13.4%; in assay [3] it was 11.5%; in assay [4], -4.55%; in assay [5] it was 31.9%; in assay [6] it was 1.95%.

`O=C1N(O)C2(C=CCCC2)/C(=N/O)C12CCCCC2` (stereo not given): the growth inhibition in assay [1] was -8.5%; in assay [2], -2.3%; in assay [3], -0.9%; in assay [4], 11.4%; in assay [5], 11.4%; in assay [6] it was 12.1%.

Turning to `C/C(=N/NC(N)=O)c1c(C)c(Cl)cc(Cl)c1OCCCC(C)C`, the growth inhibition in assay [1] was -8.1%; in assay [2], -3.05%; in assay [3], 0.45%; in assay [4], -6.1%; in assay [5], 22.9%; in assay [6], -10.6%.

On to `CCOc1c(OC)ccc(/C(C)=N\O)c1OCC`, for which the growth inhibition in assay [1] was -2.2%; in assay [2], 0.65%; in assay [3] it was 4.8%; in assay [4], -1.7%; in assay [5], 11.3%; in assay [6], 10.1%.

Consider `CC(CNC(=O)C12CC3CC(CC(C3)C1)C2)NC(=O)C12CC3CC(CC(C3)C1)C2` (stereo not given), for which the growth inhibition in assay [1] is 6.45%; in assay [2], 11%; in assay [3], -27.4%; in assay [4], 7.85%; in assay [5], -11.8%; in assay [6], 14.3%.

The values above are taken from PubChem BioAssay (NCI).
